# From the supplement of paper PMC3484114
# ± gives the standard deviation.
# System: OVCAR-3-derived ovarian cancer stem-like cells (spheroids)
# Experiment: cell growth relative to untreated control; higher = more growth (less inhibition)
# Details: 2.29 µM; 96 h
# Summary of the method: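 Stem-like cells derived from OVCAR-3 spheroids were dissociated with trypsin and seeded at 50,000 cells/mL in stem cell medium in ultra-low attachment 96-well plates, then preincubated for 24 h. Each compound was added at 2.29 uM to 4 replicate wells and left for 96 h at 37°C, 5% CO2. Viability came from TOX8 resazurin fluorescence (ex 560/em 590 nm) read after 4 h. Percent growth was expressed relative to untreated wells, after blank subtraction and removal of outliers by the Grubbs test.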
row,SMILES,cell growth
1,O=c1oc2ccccc2cc1-c1ccc([N+](=O)[O-])cc1,38.6 ± 7.1%
2,Cc1ccccc1OCC(COC(=O)Nc1ccccc1)OC(=O)Nc1ccccc1 (centres undefined),111 ± 16%
3,COC(=O)/C(=N\NC(=O)c1ccccc1O)C(C#N)c1ccccc1 (centres undefined),99.9 ± 33%
4,CN(C)C(=O)c1cccc(COc2ccc(N3C(N)=NC(N)=NC3(C)C)cc2Cl)c1,76 ± 15%
5,Clc1ccccc1C(c1ccccc1)(c1ccccc1)n1ccnc1,106 ± 13%
6,Cc1ccc(Cl)c2c(N=Nc3ccccc3[N+](=O)[O-])c(O)[nH]c12,107 ± 34%
7,Cc1ccc(S(=O)(=O)N2CCSCCSCCSCCSCC2)cc1,92.2 ± 26%
8,CN(C)c1ccc(/C=C/C(=O)c2ccccc2)cc1Br,114 ± 9.2%
9,Cc1ccc(NC(=O)/C=C/c2ccccc2)c(C)c1,77.2 ± 16%
10,Cc1ccc2c(ccc(C=Cc3ccc(O)c4ncccc34)[n+]2C)c1,23.7 ± 4.7%
11,COc1cc(CC(=O)c2cc3c(cc2-c2ccccc2)OCO3)cc(OC)c1OC,83.1 ± 25%
12,Cc1ccccc1NC(=O)C(=O)C(C(=O)c1ccccc1F)C1OC(=O)c2ccccc21 (centres undefined),94.9 ± 13%
13,Cc1ccc(Nc2nc(C)c(C(/C=C/c3ccc(/C=C/C(=N\NC(=O)C[n+]4ccccc4)c4sc(Nc5ccc(C)cc5[N+](=O)[O-])nc4C)cc3)=N/NC(=O)C[n+]3ccccc3)s2)c([N+](=O)[O-])c1,110 ± 11%
14,COc1ccc2[nH]c3c(C)c4ccncc4c(C)c3c2c1,65.8 ± 11%
15,O=C1Oc2ccccc2C1C/C(=N\Nc1ccccc1)c1ccccc1O (centres undefined),158 ± 100%
16,Cc1ccc(S(=O)(=O)NC(=O)NC2=NC(C)(C)N(c3ccc(Cl)c(Cl)c3)C(N)=N2)cc1,84.1 ± 23%
17,C=C(C)[C@@H]1CC[C@]2(C)CC[C@]3(C)[C@H](CC[C@@H]4[C@@]5(C)CC[C@H](O)C(C)(C)[C@@H]5CC[C@]43C)[C@@H]12,121 ± 19%
18,COc1ccc2nc(NC(=O)C(=O)CC(=O)c3ccc(Cl)cc3)sc2c1,109 ± 40%
19,CN(C)CCNC(=O)c1cccc2[nH]c(-c3ccncc3)nc12,96.5 ± 22%
20,O=C1c2ccccc2C(=O)C1C(c1ccc([N+](=O)[O-])cc1)C1C(=O)c2ccccc2C1=O,83.3 ± 24%

row,SMILES,cell growth
1,CC(=O)c1sc2c(c1OC(=O)c1ccc(Cl)cc1Cl)c(=O)n(-c1ccccc1)c(=S)n2-c1ccccc1,94.1 ± 24%
2,Cc1ccc2[nH]c(O)c(N=Nc3ccccc3[N+](=O)[O-])c2c1,108 ± 15%
3,COC1CN(C)C(=Nc2cccc3ccccc23)S1 (centres undefined),130 ± 21%
4,Nc1nc2n[nH]nc2c(=O)[nH]1,91.6 ± 14%
5,N[C@H](C(=O)O)[C@@H]1CC(Cl)=NO1,85.3 ± 21%
6,COc1ccc(/C(=N/O)C(c2ccc(OC)cc2)C2C(=O)Oc3ccccc32)cc1 (centres undefined),73.1 ± 14%
7,N#CCCN(CCC#N)c1ccc(C=Nc2ccc(F)cc2)cc1,101 ± 28%
8,OC[C@H]1O[C@@H](n2cnc3cncnc32)[C@H](O)[C@@H]1O,10.4 ± 3.1%
9,N#CC(=S)Nc1ccc(F)cc1,104 ± 19%
10,COc1cc(NC(C)CCCN)c2ncccc2c1 (centres undefined),56.5 ± 7%
11,O=C1c2cccc(NCCCNCCO)c2C(=O)c2cccc(NCCCNCCO)c21,57.9 ± 16%
12,Nc1ccc(OCCCc2c(-c3ccccc3)nc(N)[nH]c2=O)cc1,82.7 ± 20%
13,Cc1ccc2[c](c1)[Sn]([c]1ccccc1)([c]1ccccc1)[c]1cc(C)ccc1N2C,87.8 ± 12%
14,COC(=O)C(=O)C(C(=O)C(=O)Nc1cc(C)ccc1C)c1nc2ccc(C(=O)c3ccccc3)cc2[nH]c1=O (centres undefined),91.5 ± 15%
15,Cc1ccc(NC(=O)c2cccc([N+](=O)[O-])c2O)c(C)c1,110 ± 19%
16,Cc1nc(Nc2ccc(Cl)c(Cl)c2)sc1C(/C=C/c1ccc2c(c1)OCO2)=N/Nc1ccc([N+](=O)[O-])cc1[N+](=O)[O-],101 ± 15%
17,COc1ccc(-n2/c(=N/C(=S)N(C)C)ss/c2=N\C(=S)N(C)C)cc1,111 ± 15%
18,Cc1c(Cl)ccc2c1NC(=O)C2(O)C(C(=O)c1ccccc1)c1ccccc1 (centres undefined),107 ± 48%
19,O=C(Nc1cccc(C(F)(F)F)c1)C(=O)C(C(=O)c1ccc(Cl)c(Cl)c1)C1OC(=O)c2ccccc21 (centres undefined),102 ± 20%
